FadD28 FP inh: inhibitors of FadD28 bisubstrate probe binding, primary screen, biochemical, fluorescence polarization, single point; Mycobacterium tuberculosis FadD28 fatty-acid-AMP ligase; inhibition, % at 12.5 µM; 0.22% of 360,000 active; AID 588549, 2011; in the data active means inhibition above about 8.5%, passing the limit was not always enough; inconclusive means no clear call, values can overlap the other calls
Mtb hypoxia inh: PubChem AID 1159583; fluorescence inhibition, % (no concentration beside the values); 0.1% of 300,000 active; M. tuberculosis hypoxia-regulated fluorescent reporter, fluorescence; in the data active means fluorescence inhibition mostly above about 23%, no sharp cut-off; inactive means mostly below about 17%
GDH-TPI counter: GDH-TPI coupling enzyme inhibitors, primary screen, artefact control for M. tuberculosis FBA inhibitor project, biochemical, absorbance, full deck. GDH-TPI coupled enzyme counterscreen, NADH absorbance. inhibition, % at 4.8 µM. 1.2% of 360,000 active; in the data active means inhibition above about 30%;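 further: 0% = DMSO wells and 100% = wells lacking the enzyme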
Mtb BioA inh: M. tuberculosis BioA enzyme inhibitors, primary screen, biochemical, plate reader, single point, HTS; 7,8-diaminopelargonic acid synthase BioA (Mycobacterium tuberculosis); purified M. tuberculosis BioA enzyme; inhibition, % at 9.99 µM; 0.096% of 360,000 active; AID 602481, 2012; in the data active means inhibition above about 40%; inconclusive means no clear call, values can overlap the other calls
Mtb FBA inh: Mtb FBA enzyme inhibitors, primary screen, biochemical, fluorescence, strain H37Rv. Fructose-bisphosphate aldolase (Mycobacterium tuberculosis (strain ATCC 25618 / H37Rv)), …. purified M. tuberculosis FBA, fluorescence read-out. inhibition, % at 1 µM. 2.3% of 360,000 active; in the data active means inhibition above about 27%;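 further: 0% = vehicle and 100% = reference inhibitor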
Target sequence (P9WQA3 whole entry, looked up): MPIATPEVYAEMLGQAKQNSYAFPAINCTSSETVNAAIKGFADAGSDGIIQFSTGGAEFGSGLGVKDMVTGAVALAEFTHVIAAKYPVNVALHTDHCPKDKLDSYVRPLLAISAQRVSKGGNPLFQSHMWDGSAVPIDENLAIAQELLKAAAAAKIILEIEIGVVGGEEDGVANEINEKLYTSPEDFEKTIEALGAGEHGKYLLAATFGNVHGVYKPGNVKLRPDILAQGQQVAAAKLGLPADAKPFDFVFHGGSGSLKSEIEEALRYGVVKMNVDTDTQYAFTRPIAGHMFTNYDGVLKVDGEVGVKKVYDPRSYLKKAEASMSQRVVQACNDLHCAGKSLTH
Starred values were filed as active, the others as inactive; ? = inconclusive; / = not tested or not shown; + = active, no number. An excerpt weighted towards active compounds, which were near 2.9% of everything screened.

SMILES	FadD28 FP inh	Mtb hypoxia inh	GDH-TPI counter	Mtb BioA inh	Mtb FBA inh
O=C(N=c1nc2ccccn2s1)c1ccccc1	0.0	4.2	32.3*	-0.4	2.2
O=C(C[C@H]1CC[C@@H]2[C@H](COC[C@H](O)CN2Cc2cc(F)ccc2F)O1)N1CCc2ccccc2C1	/	/	/	0.4	/
COc1ccc(C2=NN(C(=O)c3cccs3)C(c3ccccc3OC)C2)cc1OC (stereo not given)	-5.7	0.2	34.1*	1.6	2.6
COc1ccc(-c2c3c(=O)n(C)c(=O)n(C)c3cn2-c2ccccc2)cc1	-0.3	/	7.8	1.8	3.9
C[C@@H]1CN([C@H](C)CO)C(=O)c2cccc(NS(=O)(=O)c3ccc(F)cc3)c2O[C@@H]1CN(C)C(=O)Nc1ccc2c(c1)OCO2	/	/	/	-0.4	/
O=C([O-])c1cc(-c2ccccc2)cc(-c2ccccc2)[n+]1CCc1ccc(Cl)cc1	-4.3	3.0	3.1	1.0	3.3
CCS(=O)(=O)c1ncc(Cl)c(C(=O)Nc2ccc(S(=O)(=O)N3CCC(C)CC3)cc2)n1	8.9*	/	9.6	-3.7	1.4
c1ccc(-c2ccc3c(c2)CNCc2cnnn2-3)cc1	0.5	/	/	-1.2	0.7
COc1ccc(-c2cc3ccc(OCC(C)=O)cc3oc2=O)cc1	-2.9	/	14.8	0.4	154.8*
CCCC#Cc1ccc2c(c1)O[C@@H](CN(C)C(=O)c1ccccc1)[C@H](C)CN([C@H](C)CO)S2(=O)=O	/	/	/	-0.7	/
Cc1ccc(NC(=O)C2CCCCC2)cc1C	-1.0	17.0	8.1	-2.0	-0.6
COCCN1C=C(C(=O)OC)C(c2cc(Br)c(OC)c(OC)c2)C(C(=O)OC)=C1	-2.2	-1.6	3.5	-0.7	+
O=C(/C=C/C=C/c1ccc2c(c1)OCO2)N1CCCCC1	-3.1	/	41.2*	1.3	1.8
Cc1ccc(C)c(S(=O)(=O)Nc2ccccc2C(=O)Nc2cc(C)on2)c1	-3.2	7.5	15.1	-1.3	134.8*
COc1ccc(CC(C)=NNC(=S)Nc2ccc(C)c(C)c2)cc1	/	-5.6	/	/	/
C#CCOCCOCCOCCNc1nc(N2CCN(C(=O)CCCCCCCCCCNC(=O)C(C(C)O)n3cc(C)nn3)CC2)nc(N2CCN(C(=O)CCCCCCCCCCNC(=O)C(C(C)O)n3cc(C)nn3)CC2)n1 (stereo not given)	/	-2.4	/	/	/
O=C1NC(=O)N(c2ccccc2)C(=O)/C1=C/c1coc2ccc(O)cc2c1=O	-0.8	12.7	31.2*	-0.5	-0.7
COc1ccc(CN(C)C[C@H]2OCCCC[C@@H](C)Oc3ccc(NS(=O)(=O)c4cccs4)cc3C(=O)N([C@H](C)CO)C[C@@H]2C)cc1	/	/	/	0.9	/
CC1=N/C(=C\c2ccc(OC(C)C)cc2)C(=O)N1c1ccc(C(=O)O)cc1	1.2	7.5	33.5*	/	1.2
Nc1c(Cl)cc(Cl)cc1C(=O)OCC(=O)N1CCCC1=O	0.2	-0.4	4.6	-1.1	13.0
O=C(COc1ccc2ccc(=O)oc2c1)OCc1ccccc1	-2.8	-5.5	7.2	/	11.3
C[C@H]1CCCCO[C@@H](CN(C)S(=O)(=O)c2ccc(F)cc2)[C@@H](C)CN([C@@H](C)CO)C(=O)c2cc(NS(=O)(=O)c3ccc(Cl)cc3)ccc2O1	/	/	/	-0.1	/
O=C(Nc1ccc2nc(-c3ccc(Br)o3)[nH]c2c1)c1ccco1	-4.6	/	39.8*	13.2	1.2
CC(C)(Cl)C1Cc2cc3ccc(=O)oc3cc2O1 (stereo not given)	-0.2	16.8	26.3	1.7	166.9*
COCCN1C=C(C(=O)OC)C(c2ccccc2Cl)C(C(=O)OC)=C1	-3.3	8.1	0.0	-0.5	+
SMILES	FadD28 FP inh	Mtb hypoxia inh	GDH-TPI counter	Mtb BioA inh	Mtb FBA inh
C[C@H](CO)N1C[C@H](C)[C@@H](CN(C)Cc2ccccc2)Oc2ccc(NC(=O)C3CCCCC3)cc2CC1=O	/	/	/	2.2	/
COc1ccc2cc(-c3cc(C(=O)O)c4ccccc4n3)ccc2c1	-5.6	/	36.2*	-3.1	12.7
CCOC(=O)c1sc(=S)n(C)c1NC(=O)c1ccccc1Cl	-3.0	11.5	39.5*	-1.3	0.0
CCOC(=O)c1sc(=S)n(CC)c1NC(=O)C1CC1	-2.0	/	35.1*	-0.3	1.9
Cc1[nH]nc2c1C(c1ccc(N(C)C)cc1)C1=C(CC(C)(C)CC1=O)N2 (stereo not given)	-1.0	-2.6	-0.3	-2.7	-0.6
O=C(N/N=C/c1cccs1)c1c[nH]c2ccccc12	-3.2	/	38.2*	/	1.1
Cc1nn(C)c(C)c1-c1c(C#N)c(N)nc2c1CCCCCC2	0.3	/	16.4	0.4	46.5*
CC(C)(C)[S@@](=O)N1Cc2cc(C(=O)NCCc3ccncc3)nc(-c3cccc(-c4ccncc4)c3)c2[C@H]1CCO	/	/	/	0.4	/
COc1cc2c(ccc3cc(OC)c(OC)c(O)c32)cc1O	3.7	/	-1.0	-1.2	5.6
CC(C)(C)CN1C(=O)C(=O)NCC1Cc1cccc2ccccc12 (stereo not given)	/	8.6	/	/	/
COCCOC(=O)/C(=C/c1ccc(OC(=O)c2ccccc2)cc1)C(C)=O	1.0	6.1	9.9	-3.4	30.8*
O=C(O)c1ccc(N2C(=O)c3cccc4cccc(c34)C2=O)cc1	0.6	3.5	38.1*	11.2	10.6
CC(=O)c1ccc(N2CCN(C(=O)c3nn(C)c4c3CS(=O)(=O)c3ccccc3-4)CC2)cc1	-0.4	8.3	40.5*	2.5	2.0
COc1ccc(NC(=O)C#Cc2ccccc2)cc1OC	1.3	-2.4	34.3*	1.5	-0.1
COc1cc(/C=C2\SC(=S)N(N(C)c3ccccc3)C2=O)ccc1O	0.4	-0.7	-4.2	/	1.5
O=C(O)C=CC(=O)c1ccc2c(c1)CCc1ccccc1-2	/	8.8	/	/	/
N#CCC(=O)NN=Cc1coc2ccccc2c1=O	/	-1.0	/	/	/
O=[N+]([O-])c1cc(/C=N\Nc2nc(-c3ccccc3)cs2)ccc1O	3.1	/	33.8*	/	-3.3
Cc1c(C)c2c(OCC(=O)N3CCC(C(N)=O)CC3)cc3c(c2oc1=O)CCC(C)(C)O3	1.7	/	27.4	0.1	+
O=C(N[C@@H]1CC[C@H](CC(=O)N2CCc3ccccc3C2)O[C@@H]1CO)C1CCOCC1	/	/	/	0.5	/
c1cnc2nc(-c3ccc4c(c3)OCO4)cn2c1	0.6	13.8	15.8	0.3	6.0
COc1ccc(/C=C/C(=O)NC(=S)NNC(=O)Cc2cccs2)cc1OC	0.8	/	37.6*	-1.6	6.2
COc1ccc(-c2cc(C(=O)N/N=C/c3sccc3C)c3ccccc3n2)c(OC)c1	-2.6	/	34.3*	-1.4	-1.1
COc1cc(C(=O)NNC(=S)NC(=O)/C=C/c2ccccc2)cc(OC)c1OC	-1.8	-1.5	43.5*	-1.3	1.6
CCCc1cc(=O)oc2c(C)c(OCC(=O)NCCN3CCOCC3)ccc12	0.2	8.8	15.4	0.5	15.7
SMILES	FadD28 FP inh	Mtb hypoxia inh	GDH-TPI counter	Mtb BioA inh	Mtb FBA inh
CC(C)C[C@H]1CNC(=S)N1CC1CCCN1C[C@H](Cc1ccccc1)N1C[C@H](Cc2ccc(O)cc2)N(CC2CCCCCC2)C1=S (stereo not given in full)	-1.6	/	32.3*	-4.6	2.1
Nc1nc2c(ncn2-c2ccccc2)c(=O)[nH]1	-1.9	7.8	9.9	0.8	1.3
COc1ccc(NC(=O)Nc2ccc3c(c2)C(=O)N([C@H](C)CO)C[C@H](C)[C@@H](CN(C)S(=O)(=O)c2ccc(OC)cc2)O3)cc1	9.4*	3.2	5.8	15.2	3.1
CC(=O)c1ccc(-c2ccc(C(=O)NCC3CCCO3)o2)cc1 (stereo not given)	-2.6	8.9	16.8	25.2	+
O=C(/C=C/c1ccc(-c2cccc([N+](=O)[O-])c2)o1)N1CCOCC1	0.2	-1.1	37.6*	3.1	0.1
CO[C@@H]1CN(C)C(=O)c2cc(NC(=O)C3CC3)ccc2OC[C@H](C)N(CC2CCOCC2)C[C@@H]1C	/	/	/	1.6	/

Compound activity (PubChem BioAssay)
